Assay results taken from PubChem BioAssay (NCATS).
Several values for one entry are separate records, joined by “and”; a condition that tells them apart may be missing. Identical values can stand only once. Records with an inconclusive call do not appear. A call without a number means that no potency is given here. Activity calls are given as the source filed them. Unless noted, calls come from the whole dose curve; as a rule, active = well fitted curve in the direction sought with a large enough effect; inconclusive = small, poorly fitted or top-dose-only effect, or another doubt; inactive = no such curve, though single readings can be large; an effect the other way counts as inactive or inconclusive.

Assays:
[1] = qHTS Assay for Lipid Storage Modulators (AID 1519; calls by dose curve); details: Drosophila S3 cells, BODIPY lipid droplet/cell ratio, laser cytometry, cells loaded with oleic acid; for activity change, negative = inhibition: at 57.5 µM (top of the series)
Procedure, shortened: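 Cells seeded at 5,000 per well were treated with compounds over a concentration series and loaded with oleic acid (400 uM, as added). Lipid droplet fluorescence (488 nm excitation, 500-530 nm channel) was read by laser-scanning cytometry and normalized to 20 uM Triacsin C.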

[2] = biological target: DNA repair nuclease/redox regulator APEX1 (Homo sapiens) (UniProt P27695); test: qHTS Validation Assay for Inhibitors of the Human Apurinic/apyrimidinic Endonuclease 1 (APE1) (AID 1705; note: potency is the fitted concentration of half-maximal effect;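 for activity change, negative = inhibition: TAMRA fluorescence gain over two minutes as APE1 cuts a quenched THF abasic duplex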); details: purified APE1 endonuclease activity, fluorescence, titration; series mostly up to 57.1 µM
Chain of DNA repair nuclease/redox regulator APEX1 (Homo sapiens) (P27695 whole entry, looked up): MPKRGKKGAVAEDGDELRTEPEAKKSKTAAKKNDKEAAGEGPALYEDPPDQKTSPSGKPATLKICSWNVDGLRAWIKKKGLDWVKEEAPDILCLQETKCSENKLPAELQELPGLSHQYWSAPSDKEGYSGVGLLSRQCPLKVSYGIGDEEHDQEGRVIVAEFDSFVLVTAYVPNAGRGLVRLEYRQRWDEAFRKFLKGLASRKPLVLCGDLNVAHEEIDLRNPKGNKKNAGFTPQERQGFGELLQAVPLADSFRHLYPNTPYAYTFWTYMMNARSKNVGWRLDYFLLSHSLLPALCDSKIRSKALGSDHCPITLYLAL
Procedure, shortened: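 Endonuclease activity of human APE1 is followed as dequenching when the enzyme incises a tetrahydrofuran abasic site in a short duplex labelled 5'-TAMRA/3'-BHQ-2 (50 nM final), after 15 min enzyme–compound preincubation at room temperature.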

[3] = Counterscreen for APE1 Inhibitors: Fluorescent Dye Displacement Validation Assay (AID 1707); details: fluorescent dye displacement from DNA; series mostly up to 57.1 µM
Procedure, shortened: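 Compounds are scored by their ability to displace Thiazole Orange (250 nM) from a 50 nM TAMRA-tagged duplex bearing a tetrahydrofuran abasic site. Buffer is 50 mM Tris-HCl pH7.5, 50mM NaCl, 2 mM MgCl2, 0.01% Tween-20.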

[4] = qHTS for differential inhibitors of proliferation of Plasmodium falciparum line 7G8 (AID 1815); details: Plasmodium falciparum 7G8 proliferation inhibition; series mostly up to 28.7 µM;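 note: parasite growth measured after three days of incubation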; note: potency is the fitted concentration of half-maximal effect
[5] = qHTS for differential inhibitors of proliferation of Plasmodium falciparum line GB4 (AID 1816); details: Potency: Plasmodium falciparum GB4 proliferation inhibition; series mostly up to 28.7 µM;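 note: parasite growth measured after 72 h incubation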; note: potency is the fitted concentration of half-maximal effect
[6] = qHTS for differential inhibitors of proliferation of Plasmodium falciparum line D10 (AID 1877); details: series mostly up to 28.7 µM;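 note: parasites grown with compound for 72 h before DNA staining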; note: potency is the fitted concentration of half-maximal effect
[7] = qHTS for differential inhibitors of proliferation of Plasmodium falciparum line Dd2 (AID 1882); details: Potency: Plasmodium falciparum Dd2 proliferation inhibition; series mostly up to 28.7 µM; note: nearly all actives have a fitted effect of over 65% in size; note: potency is the fitted concentration of half-maximal effect;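 for activity change, negative = inhibition: compound exposure of 72 h on infected erythrocytes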
Procedure, shortened: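 SYBR Green I DNA fluorescence read-out, ex 485/em 535 nm. Signals were normalized to 0.29 uM artemisinin and DMSO wells, then corrected using vehicle-only plates flanking each stack. Parasite growth ran 72 h in erythrocytes before lysis.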

[8] = qHTS for differential inhibitors of proliferation of Plasmodium falciparum line W2 (AID 1883); details: Potency: Plasmodium falciparum W2 proliferation inhibition; series mostly up to 28.7 µM;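 note: parasites grown with compound for 72 h before lysis and staining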; note: potency is the fitted concentration of half-maximal effect
[9] = qHTS for differential inhibitors of proliferation of Plasmodium falciparum line HB3 (AID 1886); details: Potency: Plasmodium falciparum HB3 proliferation inhibition; series mostly up to 28.7 µM;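 note: parasites grown with compound for 72 h before SYBR Green readout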; note: potency is the fitted concentration of half-maximal effect
[10] = biological target: ATP-dependent DNA helicase Q1 (Homo sapiens) (UniProt P46063); test: qHTS Validation Assay for Inhibitors of RecQ-Like Dna Helicase 1 (RECQ1) (AID 2353); details: recombinant RECQ1 helicase DNA unwinding assay; series mostly up to 25.6 µM; note: potency is the fitted concentration of half-maximal effect
Chain of ATP-dependent DNA helicase Q1 (Homo sapiens) (P46063 whole entry, looked up): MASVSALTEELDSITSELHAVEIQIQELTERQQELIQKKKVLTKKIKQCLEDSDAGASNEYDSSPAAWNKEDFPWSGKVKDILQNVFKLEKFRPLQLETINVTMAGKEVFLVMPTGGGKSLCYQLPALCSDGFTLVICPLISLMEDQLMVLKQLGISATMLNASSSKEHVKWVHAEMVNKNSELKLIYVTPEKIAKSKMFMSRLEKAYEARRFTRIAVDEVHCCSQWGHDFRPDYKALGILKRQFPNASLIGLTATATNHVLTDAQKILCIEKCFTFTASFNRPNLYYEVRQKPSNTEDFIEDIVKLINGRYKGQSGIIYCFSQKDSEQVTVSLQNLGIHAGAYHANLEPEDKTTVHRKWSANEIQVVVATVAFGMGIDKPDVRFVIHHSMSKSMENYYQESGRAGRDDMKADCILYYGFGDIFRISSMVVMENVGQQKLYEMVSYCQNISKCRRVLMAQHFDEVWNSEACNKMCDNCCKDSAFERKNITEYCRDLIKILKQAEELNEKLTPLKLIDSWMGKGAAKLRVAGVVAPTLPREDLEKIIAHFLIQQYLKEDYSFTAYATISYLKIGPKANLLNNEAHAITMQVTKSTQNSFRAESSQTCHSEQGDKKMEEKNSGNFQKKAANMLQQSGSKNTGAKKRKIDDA
Procedure, shortened: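 50 nM RECQ1T1 preincubated 15 min with compound in Tris pH 8.0 buffer with MgCl2, DTT, Tween-20 and 2.5 ug/ml poly(dI-dC); started with 200 nM TAMRA/BHQ-2 forked duplex and 2 mM ATP. Unwinding read as fluorescence (525/598 nm), two reads 2 h apart.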

[11] = Cytometric Cell-Based qHTS for Inhibitors of the mTORC1 Signaling Pathway in MEF (Tsc2-/-, p53-/-) Cells (AID 2660); details: mTORC1 pathway cytometry; series mostly up to 38.3 µM;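 note: percent of cells above a phospho-rpS6 to PI ratio cutoff in each well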
Procedure, shortened: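 Immunofluorescence qHTS of rpS6 Ser235/236 phosphorylation: MEFs (Tsc2-/-, p53-/-) treated 24 h, 37 C, in DMEM + 10% FBS. Alexa-488 signal normalized to PI count, referenced to rapamycin (7.5 nM) and DMSO; PI cell number recorded for viability.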

[12] = High Content Imaging Cell-Based qHTS for Inhibitors of the mTORC1 Signaling Pathway in MEF (Tsc2-/-, p53-/-) Cells (AID 2666); details: series mostly up to 38.3 µM;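 note: percent of cells scored positive for phospho-rpS6 Ser235/236 immunostaining by imaging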
Procedure, shortened: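 Phospho-rpS6 (Ser235/236) immunofluorescence, normalized and scored as % positive cells using rapamycin and DMSO controls, was read in empty-vector Tsc2-/-, p53-/- MEFs after 24 h compound exposure at 37 C; propidium iodide counted cells.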

[13] = biological target: Endonuclease 4 (Escherichia coli (strain K12)) (UniProt P0A6C1); test: Counterscreen for APE1 Inhibitors: qHTS Validation Assay for Inhibitors of Endonuclease IV (AID 1708); note: potency is the fitted concentration of half-maximal effect; details: E. coli endonuclease IV, DNA cleavage fluorescence; series mostly up to 57.1 µM
Procedure, shortened: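 Cleavage of a quenched abasic-site DNA duplex (50 nM, 5'-TAMRA, 3'-BHQ-2) by 2 nM enzyme is followed as fluorescence increase. Compounds are preincubated with enzyme 15 min at room temperature before substrate addition.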

[14] = qHTS for differential inhibitors of proliferation of Plasmodium falciparum line 3D7 (AID 1876); note: potency is the fitted concentration of half-maximal effect; details: P. falciparum 3D7 proliferation inhibition; series mostly up to 28.7 µM
[15] = qHTS Assay for Modulators of Human Peripheral Myelin Protein 22 (PMP22) Expression/Activity (AID 1967; active = well fitted curve in the direction sought with a large enough effect in the signal ratio; the % refers to the signal ratio); details: Cell-based PMP22 reporter, dual-color luciferase ratio, 0% = compound-free control cells, mouse Pmp22 promoter in mouse Schwann cells; series mostly up to 115 µM
Procedure, shortened: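 Quantitative HTS in a mouse Schwann cell line expressing dual click beetle luciferases: Pmp22 promoter (green) and control EF-alpha promoter (red). After 24h treatment, corrected green/red signal ratio gave %Activity relative to untreated cells.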

[16] = biological target: Ferritin light chain (Equus caballus) (UniProt P02791); test: qHTS Validation Assay for Identification of Novel General Anesthetics (AID 2323); details: horse apoferritin, anesthetic-site fluorescent probe displacement; series mostly up to 76.9 µM; note: potency is the fitted concentration of half-maximal effect
Chain of Ferritin light chain (Equus caballus) (P02791 2-175 limits assumed): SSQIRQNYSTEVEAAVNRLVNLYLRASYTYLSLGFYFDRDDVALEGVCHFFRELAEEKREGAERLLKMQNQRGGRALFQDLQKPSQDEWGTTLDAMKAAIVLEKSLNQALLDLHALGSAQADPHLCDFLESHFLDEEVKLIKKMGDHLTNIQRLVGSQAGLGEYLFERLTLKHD
Procedure, shortened: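 Apoferritin from horse spleen (10 uM) was mixed with 1-aminoanthracene at 50% saturation in PBS, then compounds were added. After 10 min at room temperature, fluorescence was read (ex 380 nm, em 535 nm) and normalized to free-probe and complex controls.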

[17] = biological target: RecQ-like DNA helicase BLM (Homo sapiens) (UniProt P54132); test: qHTS Validation Assay for Inhibitors of Bloom's syndrome helicase (BLM) (AID 2364); details: BLM helicase DNA unwinding, fluorescence, in vitro; series mostly up to 57.1 µM; note: potency is the fitted concentration of half-maximal effect
Chain of RecQ-like DNA helicase BLM (Homo sapiens) (P54132 whole entry, looked up): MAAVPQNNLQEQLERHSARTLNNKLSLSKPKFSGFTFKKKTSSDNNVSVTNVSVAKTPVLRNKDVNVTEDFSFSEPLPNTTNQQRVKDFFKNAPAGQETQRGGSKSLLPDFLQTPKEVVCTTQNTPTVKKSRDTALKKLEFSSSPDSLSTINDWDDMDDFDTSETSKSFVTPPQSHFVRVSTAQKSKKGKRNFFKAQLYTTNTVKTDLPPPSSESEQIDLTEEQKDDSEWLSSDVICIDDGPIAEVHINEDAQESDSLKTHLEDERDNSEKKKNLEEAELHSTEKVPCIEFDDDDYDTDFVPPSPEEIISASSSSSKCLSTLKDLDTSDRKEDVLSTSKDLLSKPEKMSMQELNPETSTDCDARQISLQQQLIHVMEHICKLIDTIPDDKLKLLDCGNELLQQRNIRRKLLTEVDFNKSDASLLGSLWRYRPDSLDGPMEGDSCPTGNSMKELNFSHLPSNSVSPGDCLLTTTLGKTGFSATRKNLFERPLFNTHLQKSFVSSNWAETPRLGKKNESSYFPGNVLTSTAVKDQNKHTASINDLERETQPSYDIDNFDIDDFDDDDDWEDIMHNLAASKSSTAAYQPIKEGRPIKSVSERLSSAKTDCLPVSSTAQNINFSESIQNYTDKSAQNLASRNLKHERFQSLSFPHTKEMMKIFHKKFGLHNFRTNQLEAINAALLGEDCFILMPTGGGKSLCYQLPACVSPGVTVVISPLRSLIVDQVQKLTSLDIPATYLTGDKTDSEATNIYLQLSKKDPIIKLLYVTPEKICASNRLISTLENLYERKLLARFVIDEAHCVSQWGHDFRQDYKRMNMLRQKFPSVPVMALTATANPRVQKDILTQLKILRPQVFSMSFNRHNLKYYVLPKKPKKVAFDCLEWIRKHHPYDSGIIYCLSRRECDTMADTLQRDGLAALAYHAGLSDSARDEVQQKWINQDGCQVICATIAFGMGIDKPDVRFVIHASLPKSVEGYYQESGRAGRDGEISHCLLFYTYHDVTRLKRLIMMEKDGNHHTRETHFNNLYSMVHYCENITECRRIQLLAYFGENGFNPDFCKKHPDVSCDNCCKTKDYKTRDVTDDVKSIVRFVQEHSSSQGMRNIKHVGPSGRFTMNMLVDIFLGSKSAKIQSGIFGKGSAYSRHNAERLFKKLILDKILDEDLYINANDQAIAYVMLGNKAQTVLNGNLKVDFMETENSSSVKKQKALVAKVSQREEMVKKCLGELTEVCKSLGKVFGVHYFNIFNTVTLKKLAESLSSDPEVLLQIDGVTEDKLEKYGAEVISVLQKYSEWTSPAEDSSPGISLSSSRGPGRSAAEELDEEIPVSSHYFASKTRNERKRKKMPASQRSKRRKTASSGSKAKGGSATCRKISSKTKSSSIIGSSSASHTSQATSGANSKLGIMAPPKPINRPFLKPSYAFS
Procedure, shortened: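 50 nM BLM preincubated 15 min at room temperature with compound in pH 8.0 Tris buffer containing 2.5 ug/ml poly(dI-dC); started with 200 nM TAMRA/BHQ-2 forked duplex and 2 mM ATP (final). Unwinding read as TAMRA fluorescence increase, two reads 2 h apart.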

[18] = measured here: cell count channel max response
[19] = measured here: lipid channel max response

| Structure (SMILES) | activity change, negative = inhibition [1] | max response [1, 18] | max response [1, 19] | Potency [2] | Potency [3] | Potency [4] | Potency [5] | Potency [6] | Potency [7] | Potency [8] | Potency [9] | Potency [10] | outcome [11] | Potency [12] | Potency [13] | Potency [14] | outcome [15] | Potency [16] | Potency [17] |
| --- | --- | --- | --- | --- | --- | --- | --- | --- | --- | --- | --- | --- | --- | --- | --- | --- | --- | --- | --- |
| O=c1[nH]c2cc(C(F)(F)F)ccc2n1-c1cc(C(F)(F)F)ccc1O | -0.787% (inactive) | 34.5% | 34% | inactive | inactive | 4.47 µM (active) | 3.98 µM (active) | 10 µM (active) | 8.91 µM (active) | 7.08 µM (active) | 12.6 µM (active) | inactive | inactive | inactive | – | – | – | – | – |
| NCCCCC(=O)O | 7.28% (inactive) and -0.299% (inactive) | -8.72% and -47.7% | 11.7% and -48.3% | inactive | – | inactive | inactive | inactive | inactive | inactive | inactive | inactive | inactive | inactive | inactive | inactive | inactive | inactive | – |
| CC(C)NC[C@H](O)COc1cccc2[nH]ccc12 | 1.59% (inactive) | -1.16% | -1.16% | inactive | inactive | – | – | – | – | – | – | inactive | inactive | inactive | – | – | – | inactive | – |
| N#C/C(=C\c1ccc(O)c(O)c1)C(=O)c1ccc(O)c(O)c1 | -0.353% (inactive) | 19.5% | 19.3% | 0.282 µM (active) | inactive | – | – | – | – | 12.6 µM (active) | 12.6 µM (active) | 0.282 µM (active) | – | inactive | inactive | 10 µM (active) | – | – | 8.91 µM (active) |
| Ic1ccc(N2CCN(Cc3c[nH]c4ncccc34)CC2)cc1 | 0.316% (inactive) | -23.2% | -22.2% | inactive | inactive | – | – | – | inactive | 2.51 µM (active) | 11.2 µM (active) | inactive | – | inactive | inactive | – | – | inactive | – |
| O=c1[nH]c2cc([N+](=O)[O-])c([N+](=O)[O-])cc2[nH]c1=O | 3.97% (inactive) | -1.11% | 2.64% | inactive | – | inactive | inactive | inactive | inactive | – | inactive | inactive | inactive | inactive | inactive | inactive | inactive | inactive | – |
| S=C(S)OC1CC2CC1C1CCCC21 (stereo unspecified) | -2.21% (inactive) | -18.8% | -14.9% | inactive | – | inactive | inactive | inactive | inactive | inactive | inactive | inactive | inactive | inactive | – | inactive | inactive | 17.8 µM (active) | – |
| CCN1/C(=C/C(C)=O)Sc2ccc(OC)cc21 | 0.847% (inactive) | -21.8% | -21.7% | inactive | – | – | – | inactive | inactive | 14.1 µM (active) | – | inactive | inactive | inactive | inactive | – | – | inactive | – |
| CN(C)c1ccc(/C=C2\C(=O)Nc3ccccc32)cc1 | 0.655% (inactive) | -28.2% | -23.7% | inactive | – | 8.91 µM (active) | 12.6 µM (active) | – | – | 12.6 µM (active) | 10 µM (active) | inactive | inactive | inactive | – | – | – | – | – |
| O=C(Nc1cccc(C(=O)Nc2ccc(S(=O)(=O)O)c3cc(S(=O)(=O)O)cc(S(=O)(=O)O)c23)c1)Nc1cccc(C(=O)Nc2ccc(S(=O)(=O)O)c3cc(S(=O)(=O)O)cc(S(=O)(=O)O)c23)c1 | 2.61% (inactive) | -8.67% | -6.27% | 10 µM (active) | – | inactive | inactive | inactive | inactive | inactive | inactive | – | inactive | inactive | 8.91 µM (active) | inactive | – | inactive | inactive |
| CC(C)NCC(O)COc1cccc2ccccc12 (stereo unspecified) | 10.9% (inactive) | 7.26% | 23.9% | inactive | – | 4.47 µM (active) | 2.51 µM (active) | 11.2 µM (active) | 8.91 µM (active) | 2.82 µM (active) | 12.6 µM (active) | inactive | inactive | inactive | inactive | – | – | inactive | inactive |
| NCCCS(=O)(=O)O | 4.47% (inactive) | 17.3% | 22.8% | inactive | inactive | – | – | – | – | 11.2 µM (active) | – | inactive | – | inactive | inactive | – | – | inactive | inactive |
| O=C(/C=C/c1ccc(O)c(O)c1)OCCc1ccccc1 | -2.35% (inactive) and -20.7% (inactive) | -15.3% and -76.7% | -17.2% and -81.3% | inactive | – | 6.31 µM (active) | 5.01 µM (active) | 12.6 µM (active) | – | 5.01 µM (active) | 10 µM (active) | inactive | – | inactive | inactive | 10 µM (active) | – | inactive | – |
| O=C(O)c1cc([N+](=O)[O-])ccc1NCCCc1ccccc1 | 0.312% (inactive) | -11.5% | -12.2% | inactive | – | – | inactive | – | inactive | – | – | inactive | – | inactive | – | inactive | – | – | – |
| C[C@@H](CN1CCC(Cc2ccccc2)CC1)[C@@H](O)c1ccc(O)cc1 | 0.466% (inactive) | 15.4% | 14.5% | inactive | – | 10 µM (active) | 14.1 µM (active) | – | – | 4.47 µM (active) | inactive | inactive | inactive | inactive | inactive | – | inactive | inactive | inactive |
| CN1CCc2cc(NC(=O)Nc3cccnc3)ccc21 | 0.252% (inactive) | 32.8% | 37.5% | inactive | – | – | – | inactive | inactive | – | – | inactive | inactive | inactive | – | inactive | – | inactive | – |
| O=C(O)[C@@H]1C[C@@H](C(=O)O)N1 | -10.7% (inactive) and 0.262% (inactive) | -15.8% and -6.72% | -25% and -8.29% | inactive | – | inactive | inactive | inactive | inactive | – | inactive | inactive | – | inactive | inactive | inactive | inactive | inactive | – |
